L3MBTL1 block: blocks human L3MBTL1 | Q9Y468 | AlphaScreen L3MBTL1–H3K9me1 peptide binding | Potency, µM (titrated, usually from 57.1 µM), for inactives: at the top dose activity, negative = inhibition, most hits filed as inhibitors | 0.66% of 230,000 active | AID 485360; further: on the % scale 0 is the no-effect control and ±100 the full control effect; nearly all actives have a fitted effect of over 60% in size
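L3MBTL1 (50 nM) pre-complexed 30 min with biotinylated H3(1-15)K9me1 peptide (75 nM), then compounds added for 30 min at room temperature; AlphaScreen streptavidin donor/nickel chelate acceptor beads (10 ug/mL final) read after 30 min dark incubation.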
Pol kappa inh: inhibitors of human DNA polymerase kappa; 0.53% of 400,000 active; purified Pol kappa, fluorescent DNA synthesis assay, 10 min; Q9UBT6; Potency, µM (titrated, usually from 107 µM), inactives show top-dose activity, negative = inhibition, usual class: inhibitors; further: on the % scale 0 is the no-effect control and ±100 the full control effect
Target sequence (Q9UBT6 whole entry, looked up): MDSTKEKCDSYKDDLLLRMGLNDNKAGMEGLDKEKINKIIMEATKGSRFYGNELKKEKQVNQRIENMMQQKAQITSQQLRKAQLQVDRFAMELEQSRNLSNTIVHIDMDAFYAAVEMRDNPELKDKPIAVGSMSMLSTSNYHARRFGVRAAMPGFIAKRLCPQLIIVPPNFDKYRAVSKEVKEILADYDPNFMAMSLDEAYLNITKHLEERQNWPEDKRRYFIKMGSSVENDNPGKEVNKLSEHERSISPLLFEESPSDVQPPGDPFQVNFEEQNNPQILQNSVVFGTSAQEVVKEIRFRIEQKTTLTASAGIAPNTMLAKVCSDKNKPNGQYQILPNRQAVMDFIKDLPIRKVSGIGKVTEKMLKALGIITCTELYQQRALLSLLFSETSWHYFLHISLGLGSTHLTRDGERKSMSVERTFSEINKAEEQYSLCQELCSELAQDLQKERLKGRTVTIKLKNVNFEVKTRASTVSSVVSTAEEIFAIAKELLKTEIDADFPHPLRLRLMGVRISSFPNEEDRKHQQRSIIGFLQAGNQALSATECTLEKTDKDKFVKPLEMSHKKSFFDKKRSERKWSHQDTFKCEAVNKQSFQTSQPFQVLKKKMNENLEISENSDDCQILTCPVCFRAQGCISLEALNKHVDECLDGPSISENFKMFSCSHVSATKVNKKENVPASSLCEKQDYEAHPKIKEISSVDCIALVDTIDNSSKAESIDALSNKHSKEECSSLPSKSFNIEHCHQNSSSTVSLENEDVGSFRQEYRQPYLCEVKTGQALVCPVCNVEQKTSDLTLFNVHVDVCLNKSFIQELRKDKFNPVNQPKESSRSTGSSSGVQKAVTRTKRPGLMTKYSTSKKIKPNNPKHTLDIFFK
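50 nM final substrate added after 15 min RT preincubation of 10 nM Pol kappa with compound; fluorescence read at 0 and 10 min.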
Pol iota inh: DNA polymerase iota (human) inhibition; 1% of 390,000 active; Potency, µM (highest dose often 115 µM), inactives show top-dose activity, negative = inhibition, actives largely listed as inhibitors; Pol iota fluorescent replication assay, 10 min; Q9UNA4
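Fluorescent replication assay read twice, at 0 min and 10 min after adding 50 nM (final) substrate. Enzyme (10 nM) and compounds were first incubated 15 min at room temperature; enzyme-free buffer wells were negative controls.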
Pol beta inh: inhibitors of human DNA polymerase beta; P06746; Pol beta primer extension/strand displacement, fluorescence kinetic; Potency, µM (top dose mostly 114 µM), for the others: at the highest dose activity change, negative = inhibition, usual class: inhibitors; 1.3% of 340,000 active; AID 485314; further: on the % scale 0 is the no-effect control and ±100 the full control effect
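Reaction started by 50 nM substrate onto compound-treated Pol beta (10 nM, 15 min preincubation, room temperature); plates read at 0 min and 10 min. Normalized concentration-effect data fitted by four-parameter Hill equation.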
Pol eta inh: DNA polymerase eta (human) inhibition; Q9Y253; recombinant Pol eta, fluorescent DNA replication assay; AID 588591; 1.2% of 390,000 active; Potency, µM (highest dose often 114 µM), for the others: at the top dose activity change, negative = inhibition, most hits filed as inhibitors; further: on the % scale 0 is the no-effect control and ±100 the full control effect
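Pol eta at 10 nM preincubated with compounds 15 min at room temperature; reaction started with fluorescent substrate (50 nM final) and read kinetically at 0 and 10 min.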
Numbers without * were called inactive; ? = inconclusive; / = no result shown; [ ] = another dose, or the depositor's remark. Rows were chosen to be rich in hits. Some 2.4% of all compounds tested hit in one or more screens of this group. The call rests on the fitted dose curve; in most records, active means well fitted curve in the direction sought with a large enough effect; inconclusive means small, poorly fitted or top-dose-only effect, or another doubt; inactive means no such curve, though single readings can be large; an effect the other way counts as inactive or inconclusive. Potency means the concentration at half of the fitted maximal effect.

SMILES	L3MBTL1 block	Pol kappa inh	Pol iota inh	Pol beta inh	Pol eta inh
CCCc1cc(=O)[nH]c(SCC(=O)N2CCN(c3ccccc3OC)CC2)n1	/	14%	30%	11%	/
C=C1C(=O)O[C@@H]2C[C@@H](C)[C@@H]3C=CC(=O)[C@@]3(C)[C@@H](OC(C)=O)[C@H]12	/	2%	?	-4%	45µM*
O=c1c(C(c2nnnn2C2CCCCC2)N2CCCCC2)coc2ccc(Cl)cc12 (configuration not stated)	-3%	-9%	8%	100µM*	-13%
CCc1cc2c(=O)n(Cc3ccco3)c(SCC(=O)NC3CCS(=O)(=O)C3)nc2s1 (configuration not stated)	3%	-28%	?	?	0%
COc1cccc2c1C(=O)c1c(O)c3c(c(O)c1C2=O)C[C@](O)(C(=O)CO)C[C@H]3O[C@@H]1C[C@H](N)[C@H](O)[C@H](C)O1	/	1.5µM*	/	/	/
CN(C)c1ccc(/C=C2\C(Cl)=Cc3ccccc32)cc1	/	-2%	62%	/	/
Nc1nc(=S)c2ncn([C@@H]3O[C@H](CO)[C@@H](O)[C@H]3O)c2[nH]1	-1%	8%	-4%	/	-3%
COc1ccc(-c2nc3c4cnn(-c5ccccc5F)c4ncn3n2)cc1	/	-3%	3%	9%	/
Cc1ccc(NC(=O)CSc2nnc3ccc4ccccc4n23)cc1	/	-9%[60.1 µM]	-1%	-2%	-10%
O=C(Nc1ccc(Cl)cc1Cl)[C@@H]1CC=C[C@@H]2CCN(C3CC3)C(=O)[C@@H]21	/	12%	12%	/	/
Cc1cc(C)c(NC(=O)CN(c2ccccc2)S(=O)(=O)N(C)C)c(C)c1	/	?	89µM*	35µM*	?
Cc1ccc(/C=N/NC(=O)c2cc3c(ccc4ccccc43)o2)o1	/	1%	16%	-4%	-10%
CC1CCCN(C(=S)SCC(=O)c2cc(Br)cc(Br)c2O)C1 (configuration not stated)	-15%	25µM*	22µM*	16µM*	-17%
C=C(C)C(=O)Nc1cccc(C2=NOC3(C2)C[C@@H](C(N)=O)N(C(=O)[C@H]2CCC(=O)N2)C3)c1 (some centres not stated)	/	-11%	-6%	56µM*	1%
CCCc1cnc2c(c1SCC(=O)Nc1ccccc1OCC)c(=O)n(C)c(=O)n2C	/	-7%[60.1 µM]	?	17%	0%
Cc1ccc2c(c1)c1c(c(=O)n(-c3ccccc3)c(=O)n1CC(=O)c1ccc(F)cc1)n2C	/	-7%	19%	16%	-19%
O=C(COC(=O)c1ccc([N+](=O)[O-])o1)NC1CCCC1	-9%	-13%	79µM*	/	?
Cc1ccc2[nH]c(C(=O)Nc3ccccc3)cc2c1	/	-10%	18%	?	-22%
O=C(Nc1nc2nc(-c3ccccc3)cc(=O)n2[nH]1)c1ccc(Cl)cc1	/	-18%	-16%	22µM*	-9%
Cc1cc(C)cc(NS(=O)(=O)c2ccc3[nH]cc(C(=O)NC4CCCCC4)c(=O)c3c2)c1	/	-16%	-28%	?	-16%
Cc1c(C(=O)N(C)C)sc2c1c(=O)n(-c1ccc(Cl)c(Cl)c1)c(=O)n2CC(=O)Nc1cccc(C(F)(F)F)c1	/	3%[60.1 µM]	29%	-8%	-21%
COc1ccc(C(=O)Nc2nc3c(s2)Cc2cc(OC)ccc2-3)cc1	-24%	-10%	?	87%	?
Cc1ccc(S(=O)(=O)Cc2ccc(C(=O)N3CCCCCC3)o2)cc1	/	-5%	-19%	12%	-3%
COc1cccc(N2CC(NC(=O)C(c3ccccc3)c3ccccc3)CC2=O)c1 (configuration not stated)	/	-10%[60.1 µM]	-10%	-11%	-10%
CCN(CC)c1ccc(N=Cc2ccccc2[N+](=O)[O-])cc1	28µM*	-18%	?	-1%	-13%
SMILES	L3MBTL1 block	Pol kappa inh	Pol iota inh	Pol beta inh	Pol eta inh
N/C(=N\OC(=O)c1ccc(Br)cc1)c1cccc([N+](=O)[O-])c1	3%	-9%	?	18µM*	1%
CCS(=O)(=O)C1=NN2C(=N)/C(=C\c3ccc(OC(=O)c4ccco4)c(OC)c3)C(=O)N=C2S1	/	-30%	?	-25%	79µM*
CCn1c(C)cc(/C=C2\NC(=O)N(CC(=O)Nc3ccc(F)cc3)C2=O)c1C	-23%	-6%	62%	1%	-22%
C=CCn1c(COc2ccc(F)cc2)nnc1SCC(=O)NC(=O)NCc1ccco1	?	?	50µM*	25µM*	?
C#CCOCCOCCOCCNc1nc(N2CCN(C(=O)CCCCCCCCCCNC(=O)[C@@H](CCSC)n3cc(CCO)nn3)CC2)nc(N2CCN(C(=O)CCCCCCCCCCNC(=O)[C@H](CCCN=C(N)N)n3cc(C[C@@H](C)CC)nn3)CC2)n1	-8%	-19%	?	/	79µM*
CC[n+]1c(/C=C/C=C2/N(C)c3ccccc3C2(C)C)sc2ccccc21	/	27µM*	/	/	/
CC1CCN(S(=O)(=O)c2ccc(NC(=O)Cn3nnc(-c4ccccc4)n3)cc2)CC1	0%	-1%	?	40µM*	-11%
Cc1nc2c(C(=O)NCCc3ccccc3)c[nH]n2c(=O)c1Cc1ccccc1F	/	-24%	79µM*	?	3%
O=C(Nc1ccc2c(c1)OCO2)C1Cc2ccccc2CN1S(=O)(=O)c1cccs1 (configuration not stated)	?	?	20µM*	16µM*	?
Cc1sc2ncnc(SCC(=O)NC(=O)NCc3ccco3)c2c1C	?	?	?	11µM*	89µM*
COc1ccc(-c2nnc(SCC(=O)Nc3cc(C)on3)n2N)cc1OC	-1%	-8%	-7%	?	14%
Fc1ccc(Nc2nc3ccccc3c3nncn23)c(Cl)c1	/	16%	31%	15%	-10%
O=C(COC(=O)/C=C/c1ccc2ccccc2n1)NNC(=O)c1ccccc1	/	/	/	/	40µM*
O=C(N/N=C/c1ccc(Cl)cc1Cl)c1ccc2nc[nH]c2c1	/	-11%	-29%	16µM*	-13%
CCOC(=O)CCCCC(=O)c1[nH]c(=O)[nH]c1CSc1nc2ccccc2[nH]1	13µM*	-2%[60.1 µM]	19%	29%	1%
Cc1ccc(C(=O)C(OC(=O)CNC(=O)COc2ccccc2C)c2ccccc2)cc1 (configuration not stated)	/	1%	-19%	/	/
Oc1nc(Nc2ccc(F)cc2)sc1/C=C1\C=Nc2ccccc21	0%	-24%	60%	9%	-6%

Screening results as filed in PubChem BioAssay.
